PubChem BioAssay AID1159580 (chemical genetic matrix, 2015)
Hit rate of the full screen: of about 5,500 compounds, about 2,000 (36%) were called active. Roughly 18% stayed inconclusive and do not appear here. Rule as the data show it: active = normalized growth mostly below about 0.91 (no sharp cut-off); inconclusive = no clear call, values can overlap the other calls; inactive = mostly above about 0.92. The list shows a part of the results.

Experiment: chemical genetic growth profiling, strain panel (AID 1159580);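 also: tested at 20 µM; growth read once vehicle control cultures reached saturation at 30 °C; 1 = growth at the plate median or of vehicle wells; lower values mean less growth of the strain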
Conditions: S. cerevisiae deletion strains, growth OD

Measured: normalized growth

OC(CNCc1ccc(Cl)cc1)CO/N=C\C1=C(Cl)c2cc(Cl)ccc2OC1 (stereo not given)
inactive: locus YAR019C, strain CDC15, hits give low values 0.962 | locus YBL105C, strain PKC1, hits give low values 0.981 | locus YBR135W, strain CKS1, hits give low values 0.981 | locus YBR136W, strain MEC1, hits give low values 0.957 | locus YBR160W, strain CDC28, hits give low values 0.988 | locus YDL017W, strain CDC7, hits give low values 0.986 | locus YDL028C, strain MPS1, hits give low values 0.975 | locus YDL101C, strain DUN1, hits give low values 0.987 | locus YDL108W, strain KIN28, hits give low values 0.967 | locus YDL132W, strain cdc53, hits give low values 0.979 | locus YDL214C, strain PRR2, hits give low values 0.925 | locus YDR052C, strain DBF4, hits give low values 0.989 | locus YDR054C, strain cdc34, hits give low values 0.98 | locus YDR226W, strain ADK1, hits give low values 0.97 | locus YDR477W, strain SNF1, hits give low values 0.974 | locus YER123W, strain YCK3, hits give low values 0.867 | locus YER133W, strain GLC7, hits give low values 0.933 | locus YFL009W, strain cdc4, hits give low values 0.976 | locus YFL029C, strain CAK1, hits give low values 0.963 | locus YFR003C, strain YPI1, hits give low values 0.981 | locus YFR019W, strain FAB1, hits give low values 0.921 | locus YFR028C, strain CDC14, hits give low values 0.96 | locus YGR040W, strain KSS1, hits give low values 0.97 | locus YGR052W, strain FMP48, hits give low values 1 | locus YGR092W, strain DBF2, hits give low values 0.928 | locus YHR030C, strain SLT2, hits give low values 0.871 | locus YHR079C, strain IRE1, hits give low values 0.931 | locus YHR082C, strain KSP1, hits give low values 0.966 | locus YHR205W, strain SCH9, hits give low values 0.949 | locus YIL147C, strain SLN1, hits give low values 0.969 | locus YJL095W, strain BCK1, hits give low values 0.915 | locus YJL128C, strain PBS2, hits give low values 0.933 | locus YJL157C, strain FAR1, hits give low values 0.971 | locus YJR016C, strain ILV3, hits give low values 0.991 | locus YJR066W, strain TOR1 (second series), hits give low values 1 | locus YJR066W, strain TOR1, hits give low values 0.944 | locus YKL048C, strain ELM1, hits give low values 0.931 | locus YKL067W, strain YNK1, hits give low values 0.937 | locus YKL101W, strain HSL1, hits give low values 0.923 | locus YKL193C, strain SDS22, hits give low values 0.981 | locus YKL203C, strain TOR2, hits give low values 0.983 | locus YLR113W, strain HOG1, hits give low values 0.87 | locus YLR133W, strain CKI1, hits give low values 0.96 | locus YLR403W, strain SFP1, hits give low values 0.996 | locus YML070W, strain DAK1, hits give low values 0.924 | locus YMR001C, strain CDC5, hits give low values 0.985 | locus YMR205C, strain PFK2 (second series), hits give low values 0.949 | locus YMR277W, strain FCP1, hits give low values 0.981 | locus YNL006W, strain LST8, hits give low values 0.99 | locus YNL020C, strain ARK1, hits give low values 0.963 | locus YNL161W, strain CBK1, hits give low values 0.983 | locus YNL183C, strain NPR1, hits give low values 0.932 | locus YNL207W, strain RIO2, hits give low values 0.97 | locus YNL222W, strain SSU72, hits give low values 0.979 | locus YNL307C, strain MCK1 (second series), hits give low values 0.934 | locus YOL078W, strain AVO1, hits give low values 0.984 | locus YOL136C, strain PFK27, hits give low values 0.921 | locus YOR061W, strain CKA2, hits give low values 0.969 | locus YOR119C, strain RIO1, hits give low values 0.957 | locus YOR231W, strain MKK1, hits give low values 0.918 | locus YOR329C, strain SCD5, hits give low values 0.977 | locus YPL031C, strain PHO85, hits give low values 0.975 | locus YPL153C, strain RAD53, hits give low values 0.984 | locus YPL204W, strain HRR25, hits give low values 0.994 | locus YPL209C, strain IPL1, hits give low values 0.981 | locus YPL256C, strain CLN2, hits give low values 0.864 | locus YPR025C, strain CCL1, hits give low values 0.981 | locus YPR106W, strain ISR1, hits give low values 0.963 | locus YPR111W, strain DBF20, hits give low values 0.962 | strain NNK1, hits give low values 0.959 | strain TSCII, hits give low values 0.979

CC1(C)CCC2=C(O1)c1ccccc1C(=O)C2=O
active: locus YAL013W, strain DEP1, hits give low values 0.879 | locus YCL061C, strain MRC1 (second series), hits give low values 0.876 | locus YDR150W, strain NUM1, hits give low values 0.857 | locus YDR363W, strain ESC2, hits give low values 0.706 | locus YPL055C, strain LGE1, hits give low values 0.769 | locus YPL241C, strain CIN2, hits give low values 0.861
inactive: locus YAL040C, strain CLN3, hits give low values 1.02 | locus YER002W, strain NOP16, hits give low values 1 | locus YGR078C, strain PAC10, hits give low values 0.977 | locus YMR263W, strain SAP30, hits give low values 0.956 | locus YNL175C, strain NOP13, hits give low values 0.973 | locus YNL197C, strain WHI3, hits give low values 0.926 | locus YNL224C, strain SQS1, hits give low values 1 | locus YOR083W, strain WHI5 (second series), hits give low values 0.938
